We go through 14 molecules from paper PMC12136788.

B1: chr17:61865808:61865921:-|3pUTR|ENSG00000108506|unk|FALSE|unique (ssRNA)
RNA: GGGAGUUCUACAGUCCGACGAUCUUCUAUGAGAAUGAGUUUGUAGCUGUUUCAAAUCAUGAAGUGCAUAGUAUCACAUGUGAUAGAAUAUUUAUAACUUUUUAUUAGAUGCUUAAUGUUCAAUUAAGUAAUUUUGAUGUGAAACAACAGAGGAUUGAGCAUCA
B2: chr17:37686430:37687371:-|three_prime_utr|ENSG00000275410|control|control|control (ssRNA)
RNA: GGGAGUUCUACAGUCCGACGAUCUGCAAUUUCCCCUCUGUGUCCUCUCCCCUCUGCCCUGUAUAUAAUACUAAAGUGUCUAUUAGUUUUCUUUGUAAAGGUCAGAGUCAAAAUUUCAAAAGUGAUCUGUCCCCUCUCCCCUCACAACAGAGGAUUGAGCAUCA
B3: chr16:21983864:21984660:-|three_prime_utr|ENSG00000155714|control|control|control (ssRNA)
RNA: GGGAGUUCUACAGUCCGACGAUCAAAGAAAAUUGAGCUGGCAAAAGAUGAAUCUUUCACAAGCAGUGAUGAUAAUGAAAAUGUAGAUUUAGAUAAAAGACUUCAAUAUUAUAGAUAUCCGUGGUCAACUGUGCAUCACCCUGCCAACAGAGGAUUGAGCAUCA
B4: chr15:49134392:49134529:-|CDS|ENSG00000166200|unk|FALSE|unique (ssRNA)
RNA: GGGAGUUCUACAGUCCGACGAUCAUAUUUGCUUUCCUAGACUGAUGAUGGAGAAGAUGAUCUGAAAAAAGGUACACAGUUAUUAGAAAUAUAUGCUUUGGAAAUUCAAAUGUACACAGCACAGAAAAAUAACAAAAAACUUAACAACAGAGGAUUGAGCAUCA
B5: chr5:72209348:72209524:+|3pUTR|ENSG00000131711|msi1_unk|total|mutant (ssRNA)
RNA: GGGAGUUCUACAGUCCGACGAUCUUAUGUCUUAUAAUCCUGCAUCACUUCUAUCCUAUCCAGUCAUAUCUAAUGCCGAAAAUCCGUUUCCAGUGAAAGUAAUAUGCCGUGCUUUUAUGAUAUUUGUGUGCAAUAUCCCCUCUUCAACAGAGGAUUGAGCAUCA
B6: chr11:101890673:101891278:-|three_prime_utr|ENSG00000187151|control|control|control (ssRNA)
RNA: GGGAGUUCUACAGUCCGACGAUCGUAAUGCAAGUUCUACAAUGAUAAUAUAUUAAAGAUUUUUAAAAGUUUAUCUUUUCACUUAGUGUUUCAAACAUAUUAGGCAAAAUUUAACUGUAGAUGGCAUUUAGAUGUUAUGAGUUUCAACAGAGGAUUGAGCAUCA
B7: chr2:99394746:99394872:+|CDS|ENSG00000158417|unk|FALSE|unique (ssRNA)
RNA: GGGAGUUCUACAGUCCGACGAUCGAUGUGAGAAUUGAACGAGAUGCACAAGAAAUGGCUGAUAGUUUAGGAGUUAGAAUUUUUAGUGCAGAAAUUAUUUAUCAUUUAUUUGAUGCCUUUACAAAAUAUAGACAAGACUACAAGCAACAGAGGAUUGAGCAUCA
B8: ENSG00000176244:stop:overlap|stop_codon|ENSG00000176244|stop_codon|NA|stop_codon (ssRNA)
RNA: GGGAGUUCUACAGUCCGACGAUCAAGAUGCGACGAGUGCCUAUAUUUCUAAAGCAAAGGAGCUGAUAGAAAAAUACGGAAUUUAGAAUACAGCAUAUGAGGAAUUUUUCCUUUUGAAGACUUCCAAAUGCUAUCAUGACCUAACAACAGAGGAUUGAGCAUCA
B9: chr9:5123879:5124511:-|three_prime_utr|ENSG00000120210|control|control|control (ssRNA)
RNA: GGGAGUUCUACAGUCCGACGAUCCUGGUAAAUUGGAUUGCCAUAUGCAGAAGAAUGAAACUGGACCCAUAUUUAUCACCAUAUAGAAAAAUUAACUCGAUCGAUUACAGACUUAAAUGUAAGAUCUGAAACUAGAAAAAUACUCAACAGAGGAUUGAGCAUCA
B10: chr5:72209348:72209524:+|3pUTR|ENSG00000131711|msi1_unk|FALSE|overlapping (ssRNA)
RNA: B5 RNA with C75U, C76A, C83U, C84A, C106U, C107A
B11: chr2:99394746:99394872:+|CDS|ENSG00000158417|unk|total|mutant (ssRNA)
RNA: B7 RNA with U62C, A63C, U67C, A68C, U74C, A75C, U83C, A84C, U128C, A129C
B12: chr5:24509697:24509799:-|CDS|ENSG00000040731|unk|FALSE|unique (ssRNA)
RNA: GGGAGUUCUACAGUCCGACGAUCACUCGACUAUGAGAGCCGAAGACUUUAUACUCUGAAAGUCGAAGCAGAAAACACCCAUGUAGAUCCCCGUUUUUAUUACCUAGGACCAUUUAAAGAUACUACCAUAGUGAAAAUCUCUAUCAACAGAGGAUUGAGCAUCA
B13: chr11:118751385:118751486:-|3pUTR|ENSG00000110367|msi1|FALSE|unique (ssRNA)
RNA: GGGAGUUCUACAGUCCGACGAUCUUGAAGUCUCUUCCCUUUCUACCCAGUACUCGAGCCCAGGGCUAGAAGUUGAAACUCACUAGUAAUGUUAAACACCAUUUUUUUUUUCUUUUUGGGGAGGAGUUGAUAUGCAACUGCAGUCAACAGAGGAUUGAGCAUCA
B14: chr4:173322470:173322571:+|3pUTR|ENSG00000109586|msi1|total|mutant (ssRNA)
RNA: GGGAGUUCUACAGUCCGACGAUCUGCCGCAUUCACUCCCUUACCUACUGGCAUUCCCAGUGCCCUCUGUCCAUACCUACUUCCCGGAUUGCAAAGGAGUCUUCCAACCCGAGAAAAAUUGUCCACUGACAUUUGGGAUUUACUCAACAGAGGAUUGAGCAUCA

Residue numbers refer to the chain shown, from its start. Whole data set: some 5,800 sequences, median “enrichment r” near 0.54, cut for the highest 2% near 16. Shown is part of a subset that was picked to be rich in the highest values.

For the experiment, the target named is MSI1 full-length (mouse, UniProt Q61474 1-362). Kind of experiment: nsRBNS (natural sequence RNA bind-n-seq); RBNS binding buffer (assumed for nsRBNS): 25 mM Tris pH 7.5, 150 mM KCl, 3 mM MgCl2, 0.01% Triton X-100, 500 ug/ml BSA, 20 U/ml SUPERase-In, 4 C; UNK is unkempt and MSI1 is Musashi-1; names of the RNAs are library labels; protein concentration not given here; high values mean tight binding.
MSI1 full-length, sequence (Q61474 whole entry): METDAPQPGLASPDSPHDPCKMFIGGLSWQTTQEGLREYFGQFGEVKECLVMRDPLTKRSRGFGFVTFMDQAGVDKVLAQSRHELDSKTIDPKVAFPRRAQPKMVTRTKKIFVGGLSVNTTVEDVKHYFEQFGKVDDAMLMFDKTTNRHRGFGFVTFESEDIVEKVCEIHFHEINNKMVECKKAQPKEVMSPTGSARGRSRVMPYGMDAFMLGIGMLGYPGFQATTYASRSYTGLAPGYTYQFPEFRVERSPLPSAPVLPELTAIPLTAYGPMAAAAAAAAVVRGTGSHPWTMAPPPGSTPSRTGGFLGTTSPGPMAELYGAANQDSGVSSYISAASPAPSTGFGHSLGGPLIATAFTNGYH
In turn, B1 gave a binding signal of 5.16 enrichment R.
Molecule B2 returned a binding signal of 0.979 enrichment R.
Next, B3: 43.6 enrichment R; B4: 0.819 enrichment R; B5: 0.64 enrichment R.
On to B6, for which the binding signal was determined as 3.72 enrichment R.
The result for B7 reads 35 enrichment R.
For the molecule B8, the binding signal came to 0.512 enrichment R.
The result for B9 reads 19.7 enrichment R.
Take B10: the binding signal stood at 22.2 enrichment R.
The result for B11 reads 0.374 enrichment R; that for B12, 3.85 enrichment R.
Next, B13: 1.4 enrichment R; B14: 0.767 enrichment R.
